# Results as given in PubChem BioAssay (Tox21).
# Inconclusive results are not listed. Activity calls are given as the source filed them. Calls follow the shape of the dose curve; as a rule, active = well fitted activation curve with a large enough effect; inconclusive = small, poorly fitted or top-dose-only effect; inactive = flat fitted curve, though single readings scatter.
# Experiment: qHTS assay to identify small molecule phospholipidosis (PLD) inducers (AID 1259344)
# Settings: HepG2 phospholipidosis, LipidTOX Red imaging, 24 h; series mostly up to 38.3 µM
# Excerpt: National Center for Advancing Translational Sciences [NCATS]
# Drug-induced Phospholipidosis (PLD) caused by cationic amphiphilic drugs is characterized by the appearance of unicentric or multicentric-lamellar bodies when viewed under electron microscope. Electron microscopy is the gold standard method for PLD detection, however, this method is time-consuming and labor intensive, making it unsuitable for evaluating a large set of compounds. A cell-based phospholipidosis assay has been developed using the LipidTox reagent in HepG2 cells and miniaturized into a 1536-well plate format. Drug induced phospholipid accumulation is stained with the LipidTox dyes in red color which then is determined using an automated high content screening system.
# HepG2 cells are dispensed at 900 cells/3 uL/well into Collagen I-coated 1536-well black-wall/clear-bottom assay plates (Greiner Bio-One, Monroe, NC) using the Multidrop Combi 8 channel dispenser (Thermo Fisher, Waltham, MA, USA). The assay plates are incubated at 37 C for 4 hours to allow the cell attachment. 3 uL of 1:500 LipidTOX Red dye is added using the dispenser, and then 23 nL compounds are added via a Wako Pintool station (Wako Automation, San Diego, CA). Amiodarone, a known PLD inducer, was used as a positive control and DMSO was used as a negative control. The assay plates were then incubated at 37 C for 24 hours.
# For fixations, 4 uL of 8% paraformaldehyde fixative solution containing 10 ug/mL Hoechst 33342 in Dulbecco's phosphate-buffered saline (DPBS) is added using a Kalypsys washer/dispenser (Kalypsys, San Diego, CA, USA). After incubation at room temperature for 30 min, the assay plates are washed once with DPBS using a Kalypsys washer/dispenser. The assay plates are then sealed and stored at 4 C before imaging. The fluorescence intensities (595 nm excitation, 615 nm emission for LipidTOX; 352 nm excitation, 461 nm emission for Hoechst 33342) are measured using an ImageXpress Micro Widefield High Content Screening System (Molecular Devices, Sunnyvale, CA, USA) with a 20x Plan Fluor objective. Images are acquired for one site in each well and analyzed with the MetaXpress software (Molecular Devices) using the Transfluor module. Several algorithmic outputs, such as pit count per well, pit count per cell, pit integrated intensity per well, and pit integrated intensity per cell, are used for quantitative image analysis for PLD.
row,SMILES,outcome
1,COc1ccc2c(c1OC)C(=O)O[C@@H]2[C@H]1c2c(cc3c(c2OC)OCO3)CCN1C,inactive
2,Cc1nc2n(c(=O)c1CCN1CCC(c3noc4cc(F)ccc34)CC1)CCC[C@H]2O,inactive
3,O=C(CCN1CCN(CCO)CC1)N1c2ccccc2Sc2ccc(C(F)(F)F)cc21,inactive
4,CN1CCN(CC(=O)N2c3ccccc3C(=O)Nc3cccnc32)CC1,inactive
5,C[C@@H](O)[C@H]1C(=O)N2C(C(=O)O)=C(SCCN=CN)C[C@H]12,inactive
6,O=C(NCCc1c[nH]c2ccccc12)c1cccnc1,inactive
7,O=C1c2cccc3c2[C@H](CCC3)CN1[C@@H]1CN2CCC1CC2,inactive
8,CNS(=O)(=O)CCc1ccc2[nH]cc(C3CCN(C)CC3)c2c1,inactive
9,CC(=O)Nc1ccc(S(=O)(=O)Nc2ccc([N+](=O)[O-])cc2)cc1,inactive
10,CC(=O)N[C@@H](CCC(=O)O)C(=O)O,inactive
11,N[C@@H](COP(=O)(O)O)C(=O)O,inactive
12,Oc1cn2c(n1)Nc1ccc(Cl)c(Cl)c1C2,inactive
13,CN(C)C(=O)CNC(=O)Cc1ccccc1,inactive
14,CC(=O)NCc1c(I)c(NC(C)=O)c(I)c(C(=O)O)c1I,inactive
15,COC(=O)CCc1ccc(OCC(O)CNC(C)C)cc1 (stereo not given),inactive
16,O=P(O)(O)OP(=O)(O)O,inactive
17,CCOC(=O)[C@H](CCc1ccccc1)N[C@@H](C)C(=O)N1C(=O)N(C)C[C@H]1C(=O)O,inactive
18,CCCN1C[C@H](CSC)C[C@@H]2c3cccc4[nH]cc(c34)C[C@H]21,inactive
19,CC1(C)S[C@@H]2[C@H](N=CN3CCCCCC3)C(=O)N2[C@H]1C(=O)O,inactive
20,NNc1nnc(NN)c2ccccc12,inactive

row,SMILES,outcome
1,Cc1cc2cc3c(C)cc(=O)oc3c(C)c2o1,inactive
2,COP(=O)(OC)OC(c1ccc(Cl)cc1)P(=O)(OC)OC (stereo not given),inactive
3,CCN1CCc2nc(N)oc2CC1,inactive
4,CCOc1cc(NC(C)=O)ccc1C(=O)OC,inactive
5,CC(=O)OC(C)OC(=O)C(C)c1ccc(-c2ccccc2)c(F)c1 (stereo not given),inactive
6,CN=C(NC#N)Nc1ccc(C2=NNC(=O)CC2C)cc1 (stereo not given),inactive
7,COc1cc(NS(=O)(=O)c2ccc(N)cc2)nc(OC)n1,inactive
8,CC(C)NCC(O)COc1cccc2[nH]ccc12 (stereo not given),inactive
9,CN1C(C)(C)CCCC1(C)C,inactive
10,NC(CO)C(=O)NNCc1ccc(O)c(O)c1O (stereo not given),inactive
11,Cc1cccc(C)c1OCC(C)N (stereo not given),inactive
12,COc1ccc(-c2cc(=O)c3c(O)cc(O[C@@H]4O[C@H](CO[C@@H]5O[C@@H](C)[C@H](O)[C@@H](O)[C@H]5O)[C@@H](O)[C@H](O)[C@H]4O)cc3o2)cc1O,inactive
13,Cc1cc(C(C)(C)C)c(O)c(C)c1CC1=NCCN1,inactive
14,CC1=C(C(=O)O)N2C(=O)[C@@H](NC(=O)[C@H](N)c3ccc(O)cc3)[C@H]2SC1,inactive
15,O=C(OCC1(COC(=O)c2cccnc2)CCCC(COC(=O)c2cccnc2)(COC(=O)c2cccnc2)C1O)c1cccnc1,inactive
16,O=C1O[C@@H]2[C@@H](O)[C@H](O)O[C@@H]2[C@H]1O,inactive
17,CC(C(=O)O)c1ccc2c(c1)CC(=O)c1ccccc1S2 (stereo not given),inactive
18,CC(=O)CCCCn1c(=O)c2c(ncn2C)n(C)c1=O,inactive
19,CC(C)C[C@H](NC(=O)CNC(=O)[C@H](Cc1ccc(O)cc1)NC(=O)[C@H](CO)NC(=O)[C@H](Cc1c[nH]c2ccccc12)NC(=O)[C@H](Cc1cnc[nH]1)NC(=O)[C@@H]1CCC(=O)N1)C(=O)N[C@@H](CCCN=C(N)N)C(=O)N1CCC[C@H]1C(=O)NCC(N)=O (stereo in doubt),inactive
20,COC(=O)c1ccccc1C(=O)c1ccc(OCCN2CCCCC2)cc1,inactive
